Holding throughout (experiment): NCI-60 one-dose screen, 48 h (100 = growth as untreated, 0 = no growth, -100 = all killed)
Assay [1] has as its system RPMI-8226 leukemia. As to conditions: 10 µM unless noted.
Assay [2] concerns OVCAR-8 ovarian. As to conditions: 10 µM unless noted.
The test system of assay [3] is OVCAR-5 ovarian. The settings on record: 10 µM unless noted.
Assay [4] deals with OVCAR-4 ovarian. The settings on record: 10 µM unless noted.
Assay [5] relates to SK-OV-3 ovarian. As to conditions: 10 µM unless noted.
Assay [6] deals with IGROV1 ovarian. As to conditions: 10 µM unless noted.
In assay [7] the test system is OVCAR-3 ovarian. The settings on record: 10 µM unless noted.
Assay [8] has as its system HS 578T breast. As to conditions: 10 µM unless noted.
The test system of assay [9] is NCI/ADR-RES ovarian. The settings on record: 10 µM unless noted.
Assay [10] deals with T-47D breast. The settings on record: 10 µM unless noted.
Assay [11] has as its system BT-549 breast. As to conditions: 10 µM unless noted.
For assay [12], the system named is MDA-MB-435 melanoma. As to conditions: 10 µM unless noted.
Assay [13] deals with SW-620 colon. The settings on record: 10 µM unless noted.
Assay [14] has as its system MCF7 breast. The settings on record: 10 µM.
Assay [15] relates to HCT-116 colon. As to conditions: 10 µM unless noted.
Assay [16] concerns HCC-2998 colon. As to conditions: 10 µM unless noted.
The test system of assay [17] is KM12 colon. The settings on record: 10 µM unless noted.

Compounds without any hit were thinned out: in the full panel of roughly 83,000, 20% have a hit.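 Treatment: one concentration, 48 hours, 96-well format. Scoring: percent growth, with anything below 10 considered active.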 A number with no mark means an inactive call. Active and inactive are the calls of the source.

From PubChem BioAssay (NCI) come the findings set out here.

Regarding `Cc1ccc(OCCCCCCNCCO)c(C)c1`, the growth was 9.43% (active) in assay [1]; -10% (active) in assay [2]; 35.9% in [3]; 16.8% in assay [4]; 16.8% in assay [5]; -4.59% (active) in assay [6]. Further, the growth in assay [7] was 24%; in [8], 18.5%; in assay [9] it was 8.9% (active); in [10], 5.9% (active); in [11], 27.6%; in assay [12] it was 15.2%. Besides, the growth is 18.1% in [13]; 9.1% (active) in assay [14]; 19.1% in assay [15]; -6.64% (active) in assay [16]; 15.1% in assay [17].

On to `COc1ccc(OC)c(/C=C/C(=O)c2c(C)nc3ccccc3c2/C=C/c2ccccc2)c1`, for which the growth in [1] is 19.5%; in [2], 40.5%; in [3] it was 80%; in assay [4] it was 59.3%; in [5] it was 91%; in assay [6] it was 52.6%. Also, the growth in assay [7] is 37.4%; in assay [8], 68%; in [9], 58.9%; in assay [10], 30.6%; in assay [11] it was 59%; in assay [12] it was 46.4%. The growth in assay [13] is 36.5%; in assay [14] it was 19.8%; in [15], 34.1%; in assay [16], 93.6%; in assay [17], 69.4%.

As for `O=C(Nc1ccc(-c2nc3cc4ccccc4cc3[nH]2)cc1)c1cccc(Br)c1`, the growth in assay [1] was 23%; in assay [2], 7.87% (active); in assay [3], 73.7%; in [4], 63.7%; in assay [5], 43.8%; in assay [6] it was 33.2%. Also, the growth was 25.9% in [7]; 83.5% in assay [8]; 39.2% in [9]; 54% in assay [10]; 47.9% in assay [11]; 30% in [12]. The growth in assay [13] is 26.9%; in assay [14], 27.5%; in assay [15] it was 64.6%; in [16], 33.1%; in assay [17], 39.8%.

As for `CCn1c(-c2nonc2Nc2ccc(OC)cc2)nc2ccccc21`, the growth in assay [1] is 117%; in assay [2] it was 102%; in assay [3], 107%; in assay [4] it was 101%; in assay [5], 111%; in assay [6] it was 106%. In addition, the growth in assay [7] is 112%; in assay [8], 96.7%; in assay [9], 96%; in [10] it was 97.3%; in [11], 103%; in [12] it was 96.8%. Also, the growth was 104% in [13]; 110% in assay [14]; 97.4% in assay [15]; 111% in assay [16]; 106% in assay [17].

Consider `CN1C(=O)N(C)C2Nn3c(s/c(=C4\C(=O)N(CCc5ccccc5)c5ccccc54)c3=O)=NC21` (stereo not drawn), for which the growth is 57.2% in assay [1]; 80.9% in assay [2]; 75.2% in assay [3]; 79.3% in assay [4]; 76.9% in [5]; 83% in assay [6]. Also, the growth is 39.7% in assay [7]; 70.5% in assay [8]; 43.8% in [9]; 67.6% in [10]; 72.5% in assay [11]; 5.64% (active) in assay [12]. The growth in assay [13] is 51.9%; in assay [14], 43.2%; in assay [15] it was 37.2%; in assay [16], 85.9%; in assay [17], 66.1%.

Turning to `CC(=O)Nc1nc2c(s1)CCc1c-2cn(S(=O)(=O)c2ccccc2)c1-c1ccccc1`, the growth in [1] is 57.7%; in [2] it was 79.7%; in [3], 97.4%; in assay [4] it was 84.3%; in [5], 101%; in [6] it was 97.2%. Further, the growth is 80.5% in assay [7]; 91.3% in assay [8]; 49.7% in [9]; 49.3% in [10]; 97.7% in [11]; 59.7% in assay [12]. For the same compound, the growth is 79.5% in assay [13]; 54.2% in [14]; 57.9% in [15]; 80.4% in assay [16]; 54.9% in [17].

As for `COc1ccc(/C=C2\N=C(c3ccccc3)N(c3ccc(-c4nc5ccc(C)cc5s4)cc3)C2=O)cc1`, the growth in assay [1] was 69.3%; in assay [2] it was 92%; in assay [3] it was 84.7%; in assay [4], 64.6%; in assay [5] it was 94.2%; in assay [6], 58.6%. For the same compound, the growth in [7] was 72.2%; in [8], 102%; in assay [9] it was 93.6%; in [10], 54.1%; in assay [11] it was 92.8%; in [12], 86.9%. For the same compound, the growth in assay [13] was 101%; in assay [14], 77.1%; in assay [15], 85.9%; in assay [16] it was 96%; in [17] it was 72.1%.

With `CCOc1ccc(Nc2ccnc3cc(Cl)ccc23)cc1`, the growth in [1] is -14.1% (active); in [2], -1.07% (active); in assay [3] it was 36%; in assay [4], 16.5%; in [5], 2.15% (active); in [6] it was 14.9%. Besides, the growth in assay [7] is 11.7%; in assay [8] it was 29.3%; in assay [9], 3.34% (active); in [10] it was 1.44% (active); in assay [11] it was 14.4%; in assay [12], -7.51% (active). Further, the growth in assay [13] is 14.5%; in [14], 4.41% (active); in assay [15] it was 9.4% (active); in [16], 12.2%; in assay [17] it was 6.96% (active).

`CC1=C(C(=O)OCC2CCN(C(=O)OC(C)(C)C)CC2)[C@@H](c2cccc(C#N)c2)C2=C(CC(C)(C)CC2=O)N1`: the growth in [1] is 32.3%; in [2] it was 37.5%; in [3], 70.2%; in [4], 67.3%; in assay [5], 66.5%; in assay [6], 45.4%. In addition, the growth was 52.4% in assay [7]; 64.5% in assay [8]; 44.7% in assay [9]; 56.1% in assay [10]; 50.3% in [11]; 41.4% in assay [12]. In addition, the growth in assay [13] was 29.6%; in assay [14] it was 30.5%; in assay [15], 17.1%; in assay [16], 75.6%; in [17], 36%.
